Laboratory results from PubChem BioAssay AID1159580 (chemical genetic matrix, 2015).
Hit rate of the full screen: of about 5,500 compounds, about 2,000 (36%) were called active. About 18% were inconclusive and are not listed. Rule as the data show it: active = normalized growth mostly below about 0.91 (no sharp cut-off); inconclusive = no clear call, values can overlap the other calls; inactive = mostly above about 0.92. Some of the results follow.

Test: chemical genetic growth profiling, strain panel (AID 1159580);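 also: tested at 20 µM; growth read once vehicle control cultures reached saturation at 30 °C; 1 = growth at the plate median or of vehicle wells; lower values mean less growth of the strain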
Conditions: growth OD

Measured: normalized growth

O=C1[C@H](CCC(O)c2ccc(F)cc2)[C@@H](c2ccc(O)cc2)N1c1ccc(F)cc1 (some centres not stated)
inactive: S. cerevisiae deletion strains, locus YJR075W, strain HOC1, hits give low values 0.986 | S. cerevisiae deletion strains, locus YKL009W, strain mrt4, hits give low values 0.944 | S. cerevisiae deletion strains, locus YKL068W, hits give low values 0.989 | S. cerevisiae deletion strains, locus YKL085W, strain MDH1 (second series), hits give low values 0.983 | S. cerevisiae deletion strains, locus YKL085W, strain MDH1, hits give low values 0.983 | S. cerevisiae deletion strains, locus YKL160W, strain elf1, hits give low values 0.974 | S. cerevisiae deletion strains, locus YKL190W, strain CNB1, hits give low values 0.995 | S. cerevisiae deletion strains, locus YKR001C, strain vps1, hits give low values 0.968 | S. cerevisiae deletion strains, locus YKR026C, strain gcn3, hits give low values 0.961 | S. cerevisiae deletion strains, locus YKR091W, strain srl3, hits give low values 0.977 | S. cerevisiae deletion strains, locus YLL001W, strain dnm1, hits give low values 0.937 | S. cerevisiae deletion strains, locus YLL026W, hits give low values 0.977 | S. cerevisiae deletion strains, locus YLL041C, strain sdh2, hits give low values 0.967 | S. cerevisiae deletion strains, locus YLR027C, strain aat2, hits give low values 0.98 | S. cerevisiae deletion strains, locus YLR039C, strain RIC1, hits give low values 0.995 | S. cerevisiae deletion strains, locus YLR058C, strain SHM2, hits give low values 0.982 | S. cerevisiae deletion strains, locus YLR102C, strain apc9, hits give low values 0.972 | S. cerevisiae deletion strains, locus YLR113W, strain HOG1, hits give low values 1 | S. cerevisiae deletion strains, locus YLR221C, strain rsa3, hits give low values 0.986 | S. cerevisiae deletion strains, locus YLR258W, strain gsy2, hits give low values 0.972 | S. cerevisiae deletion strains, locus YLR262C, strain YPT6 (second series), hits give low values 0.988 | S. cerevisiae deletion strains, locus YLR262C, strain YPT6, hits give low values 0.978 | S. cerevisiae deletion strains, locus YLR268W, strain sec22, hits give low values 0.96 | S. cerevisiae deletion strains, locus YLR320W, strain mms22, hits give low values 0.975 | S. cerevisiae deletion strains, locus YLR330W, strain CHS5, hits give low values 0.988 | S. cerevisiae deletion strains, locus YLR342W, strain FKS1 (second series), hits give low values 1.01 | S. cerevisiae deletion strains, locus YLR342W, strain FKS1, hits give low values 0.973 | S. cerevisiae deletion strains, locus YLR357W, strain rsc2, hits give low values 0.978 | S. cerevisiae deletion strains, locus YLR370C, strain arc18, hits give low values 0.967 | S. cerevisiae deletion strains, locus YLR371W, strain rom2, hits give low values 0.971 | S. cerevisiae deletion strains, locus YLR384C, strain iki3, hits give low values 0.976 | S. cerevisiae deletion strains, locus YLR418C, strain cdc73, hits give low values 0.948 | S. cerevisiae deletion strains, locus YML016C, strain PPZ1, hits give low values 0.989 | S. cerevisiae deletion strains, locus YML032C, strain rad52, hits give low values 0.979 | S. cerevisiae deletion strains, locus YML120C, strain ndi1, hits give low values 0.968 | S. cerevisiae deletion strains, locus YML124C, strain tub3, hits give low values 0.977 | S. cerevisiae deletion strains, locus YMR058W, strain fet3, hits give low values 0.977 | S. cerevisiae deletion strains, locus YMR078C, strain ctf18, hits give low values 0.968 | S. cerevisiae deletion strains, locus YMR125W, strain sto1, hits give low values 0.971 | S. cerevisiae deletion strains, locus YMR129W, hits give low values 0.962 | S. cerevisiae deletion strains, locus YMR205C, strain PFK2, hits give low values 0.944 | S. cerevisiae deletion strains, locus YMR223W, strain ubp8, hits give low values 0.987 | S. cerevisiae deletion strains, locus YMR231W, strain pep5, hits give low values 0.994 | S. cerevisiae deletion strains, locus YMR263W, strain SAP30, hits give low values 0.997 | S. cerevisiae deletion strains, locus YMR307W, strain GAS1, hits give low values 0.976 | S. cerevisiae deletion strains, locus YNL067W, strain RPL9B, hits give low values 1 | S. cerevisiae deletion strains, locus YNL071W, strain lat1, hits give low values 0.984 | S. cerevisiae deletion strains, locus YNL128W, strain TEP1, hits give low values 0.994 | S. cerevisiae deletion strains, locus YNL153C, strain GIM3, hits give low values 0.995 | S. cerevisiae deletion strains, locus YNL183C, strain NPR1, hits give low values 0.961 | S. cerevisiae deletion strains, locus YNL209W, strain ssb2, hits give low values 0.99 | S. cerevisiae deletion strains, locus YNL233W, strain BNI4, hits give low values 0.984 | S. cerevisiae deletion strains, locus YNL248C, strain rpa49, hits give low values 0.965 | S. cerevisiae deletion strains, locus YNL250W, strain rad50, hits give low values 0.974 | S. cerevisiae deletion strains, locus YNL271C, strain bni1, hits give low values 0.968 | S. cerevisiae deletion strains, locus YNL298W, strain CLA4, hits give low values 0.961 | S. cerevisiae deletion strains, locus YNL307C, strain MCK1, hits give low values 0.961 | S. cerevisiae deletion strains, locus YNL322C, strain KRE1 (second series), hits give low values 0.971 | S. cerevisiae deletion strains, locus YNL322C, strain KRE1, hits give low values 0.994 | S. cerevisiae deletion strains, locus YNR049C, strain mso1, hits give low values 0.962 | S. cerevisiae deletion strains, locus YNR052C, strain pop2, hits give low values 0.973 | S. cerevisiae deletion strains, locus YOL006C, strain TOP1, hits give low values 0.908 | S. cerevisiae deletion strains, locus YOL012C, strain htz1 1.05 | S. cerevisiae deletion strains, locus YOL147C, strain pex11, hits give low values 0.975 | S. cerevisiae deletion strains, locus YOR001W, strain rrp6, hits give low values 0.967 | S. cerevisiae deletion strains, locus YOR061W, strain CKA2, hits give low values 0.984 | S. cerevisiae deletion strains, locus YOR069W, strain VPS5, hits give low values 0.987 | S. cerevisiae deletion strains, locus YOR070C, strain gyp1, hits give low values 0.982 | S. cerevisiae deletion strains, locus YOR080W, strain dia2, hits give low values 0.956 | S. cerevisiae deletion strains, locus YOR083W, strain WHI5, hits give low values 0.967 | S. cerevisiae deletion strains, locus YOR106W, strain vam3, hits give low values 0.918 | S. cerevisiae deletion strains, locus YOR136W, strain idh2, hits give low values 0.979 | S. cerevisiae deletion strains, locus YOR144C, strain elg1, hits give low values 0.968 | S. cerevisiae deletion strains, locus YOR184W, strain ser1, hits give low values 0.972 | S. cerevisiae deletion strains, locus YOR231W, strain MKK1, hits give low values 0.961 | S. cerevisiae deletion strains, locus YOR265W, strain rbl2, hits give low values 0.976 | S. cerevisiae deletion strains, locus YOR270C, strain vph1, hits give low values 0.801 | S. cerevisiae deletion strains, locus YOR290C, strain snf2, hits give low values 0.987 | S. cerevisiae deletion strains, locus YOR316C, strain cot1, hits give low values 0.966 | S. cerevisiae deletion strains, locus YPL051W, strain arl3, hits give low values 0.991 | S. cerevisiae deletion strains, locus YPL055C, strain LGE1, hits give low values 0.998 | S. cerevisiae deletion strains, locus YPL078C, strain atp4, hits give low values 0.908 | S. cerevisiae deletion strains, locus YPL106C, strain sse1, hits give low values 1 | S. cerevisiae deletion strains, locus YPL240C, strain hsp82, hits give low values 0.994 | S. cerevisiae deletion strains, locus YPL241C, strain CIN2, hits give low values 0.996 | S. cerevisiae deletion strains, locus YPL256C, strain CLN2, hits give low values 0.97 | S. cerevisiae deletion strains, locus YPR119W, strain clb2, hits give low values 0.984 | S. cerevisiae deletion strains, locus YPR141C, strain kar3, hits give low values 0.956 | S. cerevisiae deletion strains, locus YPR163C, strain tif3, hits give low values 0.962 | S. cerevisiae deletion strains, locus YPR167C, strain met16, hits give low values 0.966 | S. cerevisiae deletion strains, strain wtn01, hits give low values 0.971 | S. cerevisiae strains, strain wild type, hits give low values 1.01
